Experimental data taken from PubChem BioAssay AID743356 (Broad Institute, 2014).
Unmarked numbers belong to inactive results.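 The calls were made as follows: active = compounds that cut cell viability with a fitted half-maximal dose no more than twice the top valid dose; inconclusive = flat curve inhibiting 30 to 70%, or a poor fit; inactive = the rest, including any rise in viability.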

Assay: viability loss in A549 lung cells – cell-based, luminescence, dry powder, set 10, cytotoxicity control, dose response (AID 743356)
Conditions: CellTiter-Glo ATP luminescence, 72 h; at 26 µM unless noted

Row | Compound | max inhibition of viability %, active compounds read high
1 | CCC(=O)N1CC[C@@H]2[C@@H](CO)N(C)c3ccc(-c4ccc(F)cc4)cc3[C@@H]21 | -5.87% [at 0.09 µM]
2 | CN1c2ccc(-c3cccc(F)c3)cc2[C@H]2[C@H](CCN2C(=O)CCCCCCN)[C@H]1CO | 15.1% [at 0.0004 µM]
3 | COC(=O)CCCCCCC(=O)N1CC[C@@H]2[C@@H](CO)N(C)c3ccc(-c4cccc(F)c4)cc3[C@@H]21 | 8.86% [at 6 µM]
4 | CC(=O)c1ccc(N2CC3(CN(C(=O)c4ccc5c(c4)OCO5)C3)C2)cc1 | -11.2% [setting not given]
5 | CN1c2ccc(-c3ccc(F)cc3)cc2[C@H]2[C@H](CCN2C(=O)Cc2cccnc2)[C@H]1CO | 13.9% [at 0.0007 µM]
6 | CC(C)NC(=O)N1CC[C@@H]2[C@@H](CO)N(C)c3ccc(-c4ccc(F)cc4)cc3[C@@H]21 | 12.6% [at 0.05 µM]
